Experimental data from PubChem BioAssay.
Active and inactive are the calls of the source.

Experiments:
[1] = test system: Plasmodium falciparum Sir2 (PF13_0152, Sir2A); assay: Plasmodium falciparum Sir2A binding compounds – biochemical, small-molecule microarray, 635 nm fluorescence, primary screen (AID 1098); conditions: fluorescence 635 nm, higher = more signal;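 further: score merges spot fluorescence intensity with its signal-to-noise ratio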
[2] = probe aDKK1 binding to arrayed compounds – biochemical, biotinylated probe, 635/667 nm fluorescence, primary screen (AID 1099); conditions: small-molecule microarray, higher = more signal;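 further: score merges 667nm spot fluorescence with signal to noise across triplicate slides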
[3] = probe aCHRDL2 binding to arrayed compounds – biochemical, biotinylated probe, 635/667 nm fluorescence, primary screen (AID 1100); conditions: small-molecule microarray, higher = more signal
[4] = change in splice reporter luminescence, either direction, cell-based, HEK293, spliceosome inhibition project, primary screen (AID 1101); conditions: HEK293 splicing luciferase reporter, 24 h, higher = more signal, called active from +8 up or from −8 down;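 further: HEK293 cells carrying a splicing-competent luciferase reporter gene; test concentration not given here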
[5] = target: Fibroblast growth factor 10 (Homo sapiens) (UniProt O15520); assay: compounds binding fibroblast growth factor 10 – biochemical, small-molecule microarray, 635 nm fluorescence, primary screen (AID 1102); conditions: FGF10 binding, fluorescence 635 nm, higher = more signal
[6] = test system: glycogen synthase kinase-3 (GSK3A per assay name; protocol says GSK3B); assay: compounds binding glycogen synthase kinase-3 – biochemical, small-molecule microarray, 635 nm fluorescence, GSK3A, primary screen (AID 1103); conditions: fluorescence 635 nm, higher = more signal; further: the record names both GSK3A and GSK3B
[7] = target: Epidermal growth factor receptor (Homo sapiens) (UniProt P00533); assay: compounds binding epidermal growth factor receptor – biochemical, small-molecule microarray, 635 nm fluorescence, primary screen (AID 1104); conditions: EGFR binding, higher = more signal;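 further: score merges 667 nm emission intensity with spot signal to noise over triplicate slides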
[8] = target: Follistatin-related protein 3 (Homo sapiens) (UniProt O95633); assay: compounds binding follistatin-related protein 3 – biochemical, small-molecule microarray, 635 nm fluorescence, primary screen (AID 1105); conditions: FSTL3 binding, higher = more signal;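 further: score merges emission near 667 nm and signal to noise per printed spot across three slides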
[9] = target: Dickkopf-related protein 1 (Homo sapiens) (UniProt O94907); assay: small molecules binding DKK1 protein – biochemical, small-molecule microarray, 635 nm fluorescence scan, primary screen (AID 1106); conditions: higher = more signal;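 further: score merges emission near 667 nm with signal to noise over three replicate slides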
[10] = test system: Inhibin beta A chain (activin A); assay: small molecules binding activin A – biochemical, small-molecule microarray, 635 nm fluorescence scan, primary screen (AID 1107); conditions: INHBA, higher = more signal;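 further: mouse activin A protein probed at 4.33 µg/mL on printed slides; score merges bound-protein fluorescence near 667 nm with spot signal-to-noise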
[11] = test system: Human papillomavirus type 1a protein E7 (residues 44-93); assay: small molecules binding HPV E7 44-93 – biochemical, small-molecule microarray, residues 44-93, 635 nm fluorescence, primary screen (AID 1108); conditions: fluorescence 635 nm, higher = more signal;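 further: E7 fragment applied at 1 µg/mL in TBST for 1 h at 4 C; score combines spot fluorescence with its signal to noise ratio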
[12] = hepatitis C replication reporter changes, two-sided – Huh7 cells, luciferase reporter, HCV replication inhibitor project, primary screen (AID 1109); conditions: Huh7 HCV replicon luciferase reporter, 48 h; higher = more signal;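 further: huh7 hepatoma cells harbouring a luciferase neomycin HCV replicon reporter; luciferase luminescence as measure of HCV replicon replication; test concentration not given here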
[13] = target: Left-right determination factor 2 (Homo sapiens) (UniProt O00292); assay: small molecules binding LEFTY2 protein – biochemical, small-molecule microarray, 635 nm fluorescence scan, primary screen (AID 1110); conditions: higher = more signal
[14] = target: Calmodulin-1 (Homo sapiens) (UniProt P0DP23); assay: small molecules binding calmodulin-1 with EGTA – biochemical, small-molecule microarray, Cy5-labelled CALM1, profiling panel (AID 1111); conditions: Cy5-CALM1 binding fluorescence, higher = more signal;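 further: labelled calmodulin applied in Tris saline Tween buffer holding calcium plus EGTA and DTT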
[15] = target: Calmodulin-1 (Homo sapiens) (UniProt P0DP23); assay: small molecules binding Ca-loaded calmodulin-1 – biochemical, small-molecule microarray, Cy5-labelled CALM1, plus calcium, artefact control for SMM control-protein annotation, profiling panel (AID 1112); conditions: Cy5-CALM1 binding fluorescence, higher = more signal;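 further: score merges spot fluorescence with signal to noise from triplicate slides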
[16] = probe aWnt5a binding to arrayed compounds – biochemical, biotinylated probe, 635/667 nm fluorescence, primary screen (AID 1113); conditions: small-molecule microarray, higher = more signal;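 further: score merges 667 nm fluorescence intensity with signal-to-noise per printed feature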
[17] = probe aShh binding to arrayed compounds – biochemical, biotinylated probe, 635/667 nm fluorescence, primary screen (AID 1114); conditions: small-molecule microarray, higher = more signal;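 further: probe is biotin-labelled aShh protein from a stem cell growth factor screen; measures binding of labelled protein to compounds printed on the slide; score merges feature fluorescence at 667 nm with signal-to-noise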
[18] = probe aNog binding to arrayed compounds – biochemical, biotinylated probe, 635/667 nm fluorescence, primary screen (AID 1115); conditions: small-molecule microarray, higher = more signal;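 further: probe is biotinylated aNog protein used at 0.15 µg/mL for 1 h at 4 C; z-score combines 667 nm fluorescence of each spot with its signal to noise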
[19] = target: Torsin-1A-interacting protein 1 (Homo sapiens) (UniProt Q5JTV8); assay: compound microarray binding of lysate hLAP1 – cell lysate, small-molecule microarray, COS7 lysate, 635/667 nm fluorescence, primary screen (AID 1116); conditions: 635 nm fluorescence, higher = more signal
[20] = target: Alpha-bungarotoxin (Bungarus multicinctus) (UniProt P60615); assay: compounds binding labelled alpha-BTX control protein – biochemical, small-molecule microarray, Alexa647 label, 635/667 nm fluorescence, artefact control for SMM control protein annotation, profiling panel (AID 1117); conditions: alpha-BTX-A647 binding fluorescence, higher = more signal
Sequence of Alpha-bungarotoxin (Bungarus multicinctus) (P60615 whole entry, looked up): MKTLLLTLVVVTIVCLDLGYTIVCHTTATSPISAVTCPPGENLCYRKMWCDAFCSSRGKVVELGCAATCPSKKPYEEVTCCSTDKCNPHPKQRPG

Sequence of Follistatin-related protein 3 (Homo sapiens) (O95633 whole entry, looked up): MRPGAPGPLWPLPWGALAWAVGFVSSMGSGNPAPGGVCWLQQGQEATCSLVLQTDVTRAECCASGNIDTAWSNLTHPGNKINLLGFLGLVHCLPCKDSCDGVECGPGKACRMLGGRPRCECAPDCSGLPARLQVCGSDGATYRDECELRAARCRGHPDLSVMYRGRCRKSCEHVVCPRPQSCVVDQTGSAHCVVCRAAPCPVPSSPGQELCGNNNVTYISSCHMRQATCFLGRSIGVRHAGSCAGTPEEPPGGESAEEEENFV
Sequence of Dickkopf-related protein 1 (Homo sapiens) (O94907 whole entry, looked up): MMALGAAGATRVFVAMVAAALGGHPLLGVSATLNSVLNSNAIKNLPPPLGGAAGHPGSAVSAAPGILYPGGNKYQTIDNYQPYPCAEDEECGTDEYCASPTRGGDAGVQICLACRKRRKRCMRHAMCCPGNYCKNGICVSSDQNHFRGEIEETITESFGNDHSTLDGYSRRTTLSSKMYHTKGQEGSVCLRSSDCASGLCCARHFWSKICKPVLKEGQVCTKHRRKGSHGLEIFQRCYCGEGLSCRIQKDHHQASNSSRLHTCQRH
Sequence of Left-right determination factor 2 (Homo sapiens) (O00292 whole entry, looked up): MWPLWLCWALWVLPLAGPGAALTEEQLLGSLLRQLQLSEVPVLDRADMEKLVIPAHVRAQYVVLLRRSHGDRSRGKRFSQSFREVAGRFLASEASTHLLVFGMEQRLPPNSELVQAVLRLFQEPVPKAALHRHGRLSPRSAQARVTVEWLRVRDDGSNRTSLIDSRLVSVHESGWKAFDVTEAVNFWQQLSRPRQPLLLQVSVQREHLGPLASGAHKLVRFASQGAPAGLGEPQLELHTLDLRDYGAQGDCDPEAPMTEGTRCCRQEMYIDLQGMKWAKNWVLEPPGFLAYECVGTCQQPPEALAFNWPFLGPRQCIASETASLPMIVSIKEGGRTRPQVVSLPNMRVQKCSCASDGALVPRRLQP
Sequence of Fibroblast growth factor 10 (Homo sapiens) (O15520 whole entry, looked up): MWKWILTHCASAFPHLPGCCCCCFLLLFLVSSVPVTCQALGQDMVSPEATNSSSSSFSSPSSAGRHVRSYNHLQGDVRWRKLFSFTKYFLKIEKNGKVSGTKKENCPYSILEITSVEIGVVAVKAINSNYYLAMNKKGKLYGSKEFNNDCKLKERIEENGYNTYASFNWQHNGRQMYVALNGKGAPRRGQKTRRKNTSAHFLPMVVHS
Sequence of Epidermal growth factor receptor (Homo sapiens) (P00533 whole entry, looked up): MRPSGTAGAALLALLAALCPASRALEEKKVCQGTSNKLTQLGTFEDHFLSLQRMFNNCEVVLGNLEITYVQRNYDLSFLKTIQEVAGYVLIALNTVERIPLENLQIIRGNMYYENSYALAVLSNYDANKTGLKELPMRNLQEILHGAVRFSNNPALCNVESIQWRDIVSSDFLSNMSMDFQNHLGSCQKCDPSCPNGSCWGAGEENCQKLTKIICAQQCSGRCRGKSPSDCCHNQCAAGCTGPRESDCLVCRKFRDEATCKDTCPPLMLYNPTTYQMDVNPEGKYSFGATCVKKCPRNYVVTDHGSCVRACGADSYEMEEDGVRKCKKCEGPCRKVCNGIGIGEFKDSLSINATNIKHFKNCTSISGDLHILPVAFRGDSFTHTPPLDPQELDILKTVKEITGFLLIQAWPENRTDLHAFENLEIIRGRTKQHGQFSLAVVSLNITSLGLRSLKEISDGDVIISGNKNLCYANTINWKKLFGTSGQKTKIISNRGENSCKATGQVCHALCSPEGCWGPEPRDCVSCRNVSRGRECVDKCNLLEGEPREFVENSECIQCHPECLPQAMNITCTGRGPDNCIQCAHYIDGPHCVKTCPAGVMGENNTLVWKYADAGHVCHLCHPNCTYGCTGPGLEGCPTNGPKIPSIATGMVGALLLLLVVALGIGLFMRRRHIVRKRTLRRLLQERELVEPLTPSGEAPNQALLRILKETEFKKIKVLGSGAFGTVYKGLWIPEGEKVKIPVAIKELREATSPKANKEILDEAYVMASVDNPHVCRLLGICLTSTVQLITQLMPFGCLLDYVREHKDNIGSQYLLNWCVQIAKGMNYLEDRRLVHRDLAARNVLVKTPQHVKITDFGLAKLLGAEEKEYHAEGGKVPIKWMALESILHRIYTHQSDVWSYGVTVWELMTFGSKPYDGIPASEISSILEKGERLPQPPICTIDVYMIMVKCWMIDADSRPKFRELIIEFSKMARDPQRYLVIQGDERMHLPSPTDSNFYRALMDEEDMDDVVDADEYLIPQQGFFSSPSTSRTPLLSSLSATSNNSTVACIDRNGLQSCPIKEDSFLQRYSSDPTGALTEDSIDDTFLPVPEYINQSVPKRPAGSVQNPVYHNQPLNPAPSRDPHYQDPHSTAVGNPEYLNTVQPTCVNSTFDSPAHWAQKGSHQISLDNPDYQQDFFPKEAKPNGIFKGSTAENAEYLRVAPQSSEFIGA
Sequence of Torsin-1A-interacting protein 1 (Homo sapiens) (Q5JTV8 whole entry, looked up): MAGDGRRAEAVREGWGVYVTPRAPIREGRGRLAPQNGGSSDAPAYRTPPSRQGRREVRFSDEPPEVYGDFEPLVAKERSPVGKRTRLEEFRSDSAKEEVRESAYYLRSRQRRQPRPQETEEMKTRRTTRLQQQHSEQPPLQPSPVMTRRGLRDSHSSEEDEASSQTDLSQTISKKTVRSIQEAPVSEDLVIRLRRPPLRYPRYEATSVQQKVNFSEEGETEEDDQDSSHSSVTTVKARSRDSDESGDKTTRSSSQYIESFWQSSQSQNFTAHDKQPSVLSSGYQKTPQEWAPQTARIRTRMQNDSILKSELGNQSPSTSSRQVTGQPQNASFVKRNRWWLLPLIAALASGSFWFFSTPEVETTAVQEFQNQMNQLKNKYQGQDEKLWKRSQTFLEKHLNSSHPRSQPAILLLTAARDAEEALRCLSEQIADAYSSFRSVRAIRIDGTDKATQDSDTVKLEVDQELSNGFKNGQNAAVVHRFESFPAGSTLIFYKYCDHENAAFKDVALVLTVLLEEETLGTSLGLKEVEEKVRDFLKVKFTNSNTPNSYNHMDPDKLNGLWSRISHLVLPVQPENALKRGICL

Structure (SMILES) | composite z-score [1] | composite z-score [2] | composite z-score [3] | z-score [4] | composite z-score [5] | composite z-score [6] | composite z-score [7] | composite z-score [8] | composite z-score [9] | composite z-score [10] | composite z-score [11] | z-score [12] | composite z-score [13] | composite z-score [14] | composite z-score [15] | composite z-score [16] | composite z-score [17] | composite z-score [18] | composite z-score [19] | composite z-score [20]
COC(=O)[C@@]1(Cc2ccccc2)[C@H]2c3cc(C(=O)N(C)C)n(CCSCCO)c3C[C@H]2CN1C(=O)c1ccccc1 | 0.751 | 0.692 | 0.829 | -1.48 (inactive) | 0.3 | -0.205 | -0.348 | -0.353 | -0.772 | 0.442 | 0.933 | -1.34 | -0.654 | 1.26 | 0.786 | 0.117 | 0.383 | 1.66 | 0.0664 | 0.317
C=CCNC(=O)[C@H]1[C@@H]2C(=O)O[C@@H](c3ccccc3)[C@@H](c3ccccc3)N2[C@@H](c2ccc(OCCO)cc2)[C@]12C(=O)Nc1ccc(C#CC3=CCCCC3)cc12 | 1.25 | -0.488 | 0.171 | -1.24 (inactive) | 0.929 | 1.05 | 0.293 | 0.881 | 0.183 | 0.543 | 1.4 | -2.4 | 0.477 | 0.508 | -0.36 | 0.0101 | 0.13 | -0.143 | 1.26 | 1.11
COCCOC(=O)N1C(=O)[C@@]2(c3cc(C#CC4=CCCCC4)ccc31)[C@H](C(=O)Nc1nc3ccccc3s1)[C@H]1C(=O)O[C@H](c3ccccc3)[C@H](c3ccccc3)N1[C@@H]2c1ccc(OCCO)cc1 | 0.687 | -0.0057 | 0.235 | 0.000305 (inactive) | 0.945 | 1.21 | 0.36 | 0.908 | 0.495 | 0.91 | 1.05 | -1.09 | 0.269 | 0.792 | -0.171 | -0.0685 | -0.196 | -0.337 | 0.47 | 0.387
C=CCN1C(=O)[C@@]2(O[C@@H](CCO)[C@H]([Si](C)(C)c3ccc(OC)cc3)[C@H]2C)c2cc(NC(=O)c3ccc(OC)cc3)ccc21 | 0.45 | -0.138 | -0.46 | -0.491 (inactive) | 1.09 | 0.587 | 0.424 | 0.722 | 0.532 | 1.32 | -0.747 | -4.9 | 0.629 | -0.178 | 0.678 | -0.199 | 0.0062 | 0.141 | -0.419 | 0.565
CC[C@@H]1C=C(C(=O)O)[C@H](c2ccco2)N1S(=O)(=O)c1ccc(C)cc1 | 1.37 | -0.0292 | 0.333 | 0.447 (inactive) | 0.0314 | 0.175 | -0.832 | 0.291 | 0.128 | 1.23 | -0.11 | -1.22 | -0.0532 | -0.256 | -0.841 | -0.0529 | -0.0146 | 0.0051 | 0.018 | 0.396
CN1C(=O)C2C=CC(C(O)c3cccs3)N(Nc3ccccc3)C2C1=O (stereo not given) | 0.748 | 0.168 | 0.272 | 1.46 (inactive) | 0.765 | 0.0802 | 0.007 | 0.174 | -0.0478 | 0.693 | 0.548 | -0.304 | 0.0032 | 0.041 | -0.591 | 0.211 | 0.265 | 0.0924 | 0.558 | 0.336
O=C1OCC=C[C@H]2OC34C=CCN(c5ccc6ccccc6c5)C(=O)[C@H]3N(CCCCCCO)C(=O)[C@@H]4[C@@H]12 (stereo not given in full) | 1.66 | -0.117 | 0.817 | -0.076 (inactive) | -0.821 | -1.12 | -1.79 | -1.69 | -0.854 | 0.0633 | -0.925 | 0.699 | -1.06 | -0.327 | 0.132 | -0.152 | 0.0121 | 0.509 | 1.09 | -1.01
CN(C)CCCNC(=O)[C@@]1(c2ccc([N+](=O)[O-])cc2)CC(=O)N(C2CCCCC2)[C@@H]1c1ccc(CO)cc1 | 0.762 | 0.0157 | 0.759 | 0.315 (inactive) | -0.105 | -0.148 | -0.364 | 0.156 | -0.236 | 1.27 | 1.04 | -1.77 | -0.419 | 0.465 | 0.0617 | -0.25 | -0.408 | -0.483 | 0.218 | 0.8
CN1C(=O)C2C=CC(C(O)c3ccc(-c4ccccc4)s3)N(N(c3ccccc3)c3ccccc3)C2C1=O (stereo not given) | 0.61 | 0.818 | 0.798 | 0.214 (inactive) | 0.186 | 0.724 | -0.0198 | 0.338 | 0.0129 | 1.18 | 0.761 | 0.339 | -0.18 | 0.906 | 0.405 | 0.0324 | -0.0813 | 1.44 | 0.397 | 1.37
O=C1NC(=O)C2C1C=CC(C(O)c1ccccc1)N2Nc1ccc(Cl)cc1Cl (stereo not given) | 1.62 | 0.394 | 0.914 | -1.36 (inactive) | 1.14 | 1.27 | 0.531 | 1.27 | -0.0035 | 0.705 | 1.39 | -1.25 | 0.628 | 2.13 | 1.09 | 0.17 | 0.412 | 1.44 | 1.98 | 1.55
COc1ccc([C@H]2C[C@H]3C(Br)=C[C@@H]2C(=O)[C@]32CO2)cc1 | 0.0371 | -0.308 | -0.193 | -0.613 (inactive) | -0.105 | -0.515 | 0.427 | 0.202 | 1.03 | 1.52 | -0.693 | -2.46 | 0.446 | -0.0833 | -0.798 | 0.0136 | -0.138 | -0.158 | 0.252 | 0.29
